A selection: hits, their analogues and other compounds. The true share with any hit is near 2.5%.
Apoferritin bind – binds horse apoferritin like a general anesthetic; Potency, µM (series often up to 77.5 µM), actives largely listed as inhibitors; AID 485281; apoferritin/1-aminoanthracene competitive binding, fluorescence; actives 0.074% (n = 350,000); active = well fitted inhibition curve with a large enough effect; inconclusive = small, poorly fitted or top-dose-only effect; inactive = no such curve, though single readings can be large or run the other way; also: nearly all actives have a fitted effect of over 20% in size
Target sequence (P02791 2-175 limits assumed): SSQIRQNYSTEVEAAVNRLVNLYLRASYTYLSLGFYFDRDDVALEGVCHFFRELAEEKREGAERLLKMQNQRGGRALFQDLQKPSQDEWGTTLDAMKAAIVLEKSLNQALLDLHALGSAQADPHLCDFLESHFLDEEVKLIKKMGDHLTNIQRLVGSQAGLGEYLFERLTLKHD
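Probe: 1-aminoanthracene (50% saturated, PBS). Protein: horse-spleen apoferritin, 10 uM. Incubation: 10 min, room temperature. Detection: 380 nm excitation, 535 nm emission. Analysis: normalized response, four-parameter Hill.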
D2 ag-1 – activates the human D2 dopamine receptor; P14416; DiscoveRx PathHunter D2 beta-arrestin, luminescence, 90 min; 100% = 57 uM dopamine signal; activation, % (concentration not given with the values); actives 0.084% (n = 360,000); AID 624465; in the data active = activation above about 40%; inconclusive = between about 15% and that limit
Target sequence (P14416 whole entry, looked up): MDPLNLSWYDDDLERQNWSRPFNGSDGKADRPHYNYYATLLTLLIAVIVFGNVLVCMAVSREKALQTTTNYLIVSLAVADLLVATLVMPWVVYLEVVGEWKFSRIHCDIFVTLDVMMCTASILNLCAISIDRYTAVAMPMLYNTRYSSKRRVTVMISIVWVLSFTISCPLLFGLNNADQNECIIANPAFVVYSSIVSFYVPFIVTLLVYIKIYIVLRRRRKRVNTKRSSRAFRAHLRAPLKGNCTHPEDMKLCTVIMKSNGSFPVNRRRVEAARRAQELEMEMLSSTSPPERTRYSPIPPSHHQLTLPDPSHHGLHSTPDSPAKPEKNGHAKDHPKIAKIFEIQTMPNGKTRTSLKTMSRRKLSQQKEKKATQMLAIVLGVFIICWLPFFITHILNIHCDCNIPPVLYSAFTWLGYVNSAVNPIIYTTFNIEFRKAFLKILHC
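DiscoveRx PathHunter D2 beta-arrestin cells (2,100/well) attached overnight, then compound-stimulated 90 min at 37 C in HBSS/10 mM HEPES/0.1% Tween-20 buffer; beta-galactosidase complementation read by luminescence after 1 h at ambient temperature. Dopamine 57 uM final (EC100) as control.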
D2 PAM-1 – positive allosteric modulators of human D2 dopamine receptor. DiscoveRx D2 beta-arrestin cells, luminescence, 90 min; 100% = 57 uM dopamine signal. potentiation, % (test concentration not listed). actives 0.23% (n = 360,000). AID 624464. P14416; in the data active = potentiation above about 50%; inconclusive = mostly about 30% to 49%
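PathHunter D2 cells, attached overnight at 37 deg C, received compound in DMSO plus dopamine at EC20 (50 nM final) for 90 min at 37 deg C. Beta-arrestin recruitment was read as luminescence after 1 h with detection reagent at ambient temperature.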
D2 ag-2 – agonists of human D2 dopamine receptor; HEK293 T-REx D2 cells, calcium flux agonist mode; activation, % at 2 µM; actives 0.53% (n = 340,000);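 active = activation over 3 SD above normal in the single-dose calcium agonist read, cut at about 30% in these data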
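Tetracycline-induced HEK293 Trex cells with D2 receptor force-coupled to calcium signaling, plated overnight at 30 C and loaded with no-wash calcium dye. Calcium flux read kinetically for 180 s after compound addition; responses flag agonists.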
D2 antag – antagonizes the human D2 dopamine receptor; HEK293 TREx D2 cells, calcium flux, dopamine EC80; actives 2% (n = 340,000); inhibition, % at 10 µM; in the data active = inhibition above about 30%; inactive = below that, where a call was filed
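Cells plated overnight at 30 C with tetracycline; no-wash calcium dye, 30–90 min RT; 10 s baseline; compound pinned; 180 s read; EC80 dopamine added; another 180 s read.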
D2 PAM-2 – positive allosteric modulators of human D2 dopamine receptor. HEK293 T-REx D2, calcium flux, EC20 dopamine potentiation. potentiation, % at 10 µM. AID 485347. actives 0.34% (n = 340,000);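 active = potentiation over 3 SD above the plate norm, cut at about 30% in these data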
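Tetracycline-induced HEK293 T-REx cells force-coupled to calcium signalling expressed D2; compounds were pin-added after a 10 s baseline, read kinetically 180 s, then an EC20 dopamine challenge followed with a further 180 s calcium read.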
Hits are given with their value; . = inactive; ? = inconclusive; / = no result given.

SMILES	Apoferritin bind	D2 ag-1	D2 PAM-1	D2 ag-2	D2 antag	D2 PAM-2
CCOc1ccc(NC(=O)C2=C(C)NC(=S)NC2c2ccc(O)c(OC)c2)cc1 (configuration not stated)	.	.	.	.	.	.
Cc1ccc(C(CC(=O)O)NC(=O)CN2C(=O)c3ccccc3C2=O)cc1 (configuration not stated)	.	.	.	.	42.8	.
CCOC(=O)C(=CNCC(=O)OC)C(=O)OCC	.	.	.	.	36	.
CS(=O)(=O)NCCNC(=O)c1cc(OCC(F)(F)F)ccc1OCC(F)(F)F	.	.	.	.	30.8	.
Cc1ccc(C(=O)NC2CC3CCCC(C2)N3Cc2ccccc2)cc1 (configuration not stated)	.	.	.	.	.	.
COc1ccc(Nc2nc(N)nc(CN3CCC(C)CC3)n2)cc1	.	.	.	.	.	.
Cc1cccc2c1N(CCOc1ccccc1Cl)C(=O)C2=O	.	.	.	.	30.4	.
Cn1c(C(=O)N2CCN(Cc3ccc4c(c3)OCO4)CC2)cc2sccc21	.	.	.	.	100	.
COc1ccc(OCCCN2CCc3ccccc3C2)cc1	.	.	.	.	72	.
Cc1cc(NC(=O)Nc2ccc(C)c(C)c2)no1	.	.	.	.	.	.
COc1ccc2c(c1)C=C(CN1CCC(CO)(CCc3ccccc3)CC1)CO2	.	.	.	.	31	.
COc1ccc2c(c1)NC(c1ccc(N(C)C)cc1)c1cccn1-2 (configuration not stated)	.	.	.	.	.	.
N#C/C(=C\c1coc2ccccc2c1=O)C(N)=S	.	.	.	.	.	.
CCCc1cc(C(=O)Nc2cccc(Cl)c2)no1	.	.	.	.	33	.
c1ccc(-c2noc(CN3CCc4sccc4C3)n2)cc1	.	.	.	.	35	.
CCOC(=O)c1ccc(CN2C(=O)c3ccccc3S2(=O)=O)cc1	.	.	.	.	.	.
COc1ccc(Br)cc1CNc1ccc(O)cc1	.	.	55	.	.	/
Cc1ccc(CN(C(=O)c2ccc(F)cc2)c2ccccn2)o1	.	/	/	.	/	.
COc1cc(F)c(C2=CC(=O)C[C@H](c3ccc(Cl)cc3)C2)cc1F	/	.	.	.	34.8	.
COc1ccc([N+](=O)[O-])cc1NC(=S)Nc1ccccc1	.	.	.	.	.	.
CCOc1ncccc1C(=O)OCC(=O)NC1CCCCCC1	/	.	.	.	31	.
Cc1c(Cl)cccc1NC(=O)CSc1nc2ncc(Cl)cc2[nH]1	.	.	.	.	.	.
CCOC(=O)c1cc2occc2n1Cc1ccc(F)cc1	.	.	.	.	34.2	.
COc1ccc2[nH]c(C(=O)NCCc3ccccc3)cc2c1	.	.	.	.	.	.
CN(c1ccc(OCC(=O)OCC(=O)Nc2ccc(OC(F)F)cc2)cc1)S(=O)(=O)c1cccs1	/	.	.	/	/	/
SMILES	Apoferritin bind	D2 ag-1	D2 PAM-1	D2 ag-2	D2 antag	D2 PAM-2
COC(=O)c1ccc(-n2c(C)cc(/C=N/n3cnnc3)c2C)cc1	.	.	.	.	30.7	.
CCc1ccccc1NC(=S)NC1CC2CCCC(C1)N2Cc1cccs1 (configuration not stated)	.	.	.	.	72	.
COc1cc(C)cc2oc(=O)c(CC(=O)N3CCN(C(=O)C4COc5ccccc5O4)CC3)c(C)c12 (configuration not stated)	.	.	.	.	37	.
N#CC1(c2ccccc2)CCC(NCCc2ccccc2)CC1 (configuration not stated)	.	.	.	.	46	.
CCC(=O)c1ccccc1OCCCN1CCC(Cc2ccccc2)CC1	.	.	.	.	97	.
C=CCOc1ccccc1CN1CCC(CO)(CCOc2ccccc2)CC1	.	.	.	.	63.8	.
Cc1cc(C)c(S(=O)(=O)N/N=C/c2ccc3c(c2)OCO3)c(C)c1	.	.	.	.	74	.
COC(=O)COc1ccc(NC(=O)Cn2nc(-c3ccccc3)c3ccccc3c2=O)cc1	.	.	.	.	.	.
COc1ccc(/C=C2/N=C(SCC(=O)Nc3cc(C)on3)N(c3ccccc3)C2=O)cc1	.	.	.	.	32	.
COc1ccc(NC(=O)CCNC(=O)C2CCN(S(=O)(=O)c3ccccc3)CC2)cc1OC	/	.	.	/	/	/
COC(=O)c1cc2n(n1)CCN(Cc1ccc(OC)cc1)C2=O	.	.	.	.	.	.
CC1CN(S(=O)(=O)c2ccc(F)cc2)C(C)N1C(=O)N1CCOCC1 (configuration not stated)	.	.	.	.	32	.
COCCn1c(=S)[nH]c2cc(C(=O)NC(C)C)ccc2c1=O	.	.	.	.	.	.
COc1ccc(N/C=C/C(=O)c2ccc(Oc3ncccn3)cc2)cc1	?	.	.	.	.	.
CCn1c(Cc2ccccc2)nnc1SCC(=O)Nc1ccc(N2CCOCC2)c(Cl)c1	.	.	.	.	39	.
C=CCn1c(SCC(=O)Nc2nc(C)cs2)nnc1C(CO)NC(=O)c1ccccc1 (configuration not stated)	.	.	.	.	.	.

High-throughput results: PubChem BioAssay, National Center for Advancing Translational Sciences (NCATS)
